Experimental data as given in PubChem BioAssay (Tox21).
Where “and” joins values, the source holds several entries; their conditions need not be identical. Identical values can stand only once. Records with an inconclusive call do not appear. A call without a number means that no potency is given here. More than one record can exist for a structure, and the calls need not agree. Calls of active or inactive are those of the source. Unless noted, calls follow the shape of the dose curve; as a rule, active = well fitted curve in the direction sought with a large enough effect in the repeat runs; inconclusive = weak or mixed curves; inactive = no such curve, though single readings can be large; an effect the other way counts as inactive or inconclusive.

Experiments:
[1] = qHTS assay to identify small molecule antagonists of the estrogen receptor alpha (ER-alpha) signaling pathway using the BG1 cell line in the presence of 0.1 nM 17-beta-estradiol - cell viability counter screen (AID 1259241); also: nearly all actives have a fitted effect of over 40% in size
How it was run: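 VM7Luc4E2 cells (endogenous full-length ER-alpha, 4xERE-luciferase), cultured 5 days in charcoal-stripped serum, exposed to compounds with 0.1 nM 17beta-estradiol (final) for 22 hr at 37C. Viability read in same wells as live-cell protease fluorescence after 30 min.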

[2] = qHTS assay to identify small molecule antagonists of the androgen receptor (AR) signaling pathway using the MDA cell line in the presence of 0.5 nM R1881 - cell viability counter screen (AID 1259242); also: nearly all actives have a fitted effect of over 45% in size
How it was run: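 Steps: plate MDA-kb2 cells, rest 5 hr at 37C without CO2; pin in compounds in DMSO; add R1881 to 0.5 nM final; incubate 16 hr; add CellTiter-Fluor, 30 min; read fluorescence.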

[3] = target: Estrogen receptor (Homo sapiens) (UniProt P03372); test: qHTS assay to identify small molecule antagonists of the estrogen receptor alpha (ER-alpha) signaling pathway using the BG1 cell line in the presence of 0.1 nM 17-beta-estradiol (AID 1259244); also: nearly all actives have a fitted effect of over 50% in size
How it was run: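 Antagonist mode: compounds in DMSO are pinned onto VM7Luc4E2 reporter cells, 0.1 nM final 17beta-estradiol is added, and after 22 h at 37C luciferase luminescence is measured with ONE-Glo.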

[4] = qHTS assay to identify small molecule phospholipidosis (PLD) inducers (AID 1259344; active = well fitted curve in the direction sought with a large enough effect; an effect the other way counts as inactive or inconclusive)
How it was run: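 Accumulated phospholipid, stained red by LipidTOX during 24 h compound treatment of HepG2 cells at 37 C, is quantified from images as pit number and intensity, normalised per cell using Hoechst-stained nuclei.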

[5] = qHTS assay to identify small molecule HDAC inhibitors (AID 1259364);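 also: wild-type HCT-116 cells with endogenous class I/II HDAC activity; top concentration of the series differs between compounds; nearly all actives have a fitted effect of over 45% in size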
How it was run: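 Cells (HCT-116, wild type) are seeded at 1,500 per well, incubated overnight, treated with compound in DMSO for 2 hr, then developed with HDAC-Glo I/II reagent for 30 min at room temperature.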

[6] = qHTS assay to identify small molecule HDAC inhibitors - cell viability counter screen (AID 1259365); also: series mostly up to about 92 µM; nearly all actives have a fitted effect of over 50% in size
How it was run: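 Wild-type HCT-116 cells, 1,500/well, cultured overnight, then compound-treated 2 h at 37 C. Viability measured as ATP luminescence with CellTiter-Glo after 30 min at room temperature.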

[7] = qHTS assay to identify small molecule agonists of the sonic hedgehog signaling (Shh) pathway - cell viability counter screen (AID 1259366); also: nearly all actives have a fitted effect of over 50% in size
How it was run: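 NIH/3T3-derived Gli1-Luc reporter cells, 2,000 per well, received compound after 4 h and were treated about 23 h at 37C. Viability measured in the same wells by CellTiter-Fluor fluorescence after 1 h.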

[8] = qHTS assay to identify small molecule antagonists of the sonic hedgehog signaling (Shh) pathway - cell viability counter screen (AID 1259367); also: nearly all actives have a fitted effect of over 55% in size
How it was run: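 CellTiter-Fluor signal in conditioned medium-stimulated 3T3 Gli1-Luc cells, 23 hr compound exposure, 37C.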

[9] = qHTS assay to identify small molecule agonists of the sonic hedgehog signaling (Shh) pathway (AID 1259368; calls by dose curve;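 also: NIH/3T3-derived 3T3Gli1-Luc cells carrying a stable Gli1-driven firefly luciferase reporter; series mostly up to about 92 µM; nearly all actives have a fitted effect of over 15% in size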)
How it was run: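 Cells of a mouse NIH/3T3 clone stably expressing luciferase under the Gli1 transcriptional response element are exposed to test chemicals for 24 hr at 37 C. Pathway activation is detected as a rise in luminescence.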

[10] = qHTS assay to identify small molecule antagonists of the sonic hedgehog signaling (Shh) pathway (AID 1259369; calls by dose curve; also: nearly all actives have a fitted effect of over 45% in size; also: potency is read from the fitted curve at half-maximal effect)
How it was run: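 Cells are plated and held 4hr at 37 C, compounds (DMSO) are pinned in, conditioned medium is added to stimulate the pathway, and after 24hr luciferase reagent is added for 30min before luminescence is read.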

[11] = qHTS assay to identify small molecule agonists of the androgen receptor (AR) signaling pathway in the presence of an antagonist - cell viability counter screen (AID 1259379);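 also: MDA-kb2 human breast cancer cells carrying an MMTV luciferase reporter; series mostly up to about 92 µM; nearly all actives have a fitted effect of over 25% in size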
How it was run: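 Cytotoxicity is assessed by CellTiter-Fluor in MDA-kb2 cells carrying an MMTV-driven luciferase reporter. Cells receive 3.0uM nilutamide plus compounds at 15 concentrations and incubate 16 hr at 37C without CO2 before fluorescence reading.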

[12] = qHTS assay to identify small molecule agonists of the estrogen receptor beta (ER-beta) signaling pathway - cell viability counter screen (AID 1259380); also: nearly all actives have a fitted effect of over 30% in size
How it was run: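 Cytotoxicity is measured in parallel with the reporter screen: after 16 hr compound exposure at 37C and a 2 hr LiveBLAzer step, CellTiter-Glo is added to the same ER-beta-UAS-bla HEK293T wells and luminescence read after 30 min.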

[13] = qHTS assay to identify small molecule antagonists of the estrogen receptor beta (ER-beta) signaling pathway - cell viability counter screen (AID 1259382);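 also: HEK293T cells carrying ER-beta-UAS-bla reporter stimulated with estradiol; series mostly up to about 92 µM; nearly all actives have a fitted effect of over 55% in size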
How it was run: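 Cytotoxicity counter screen multiplexed with the beta-lactamase antagonist assay: GripTite HEK293T ER-beta-bla cells were treated 16 hr with test chemicals in the presence of 1nM 17-beta-estradiol, and viability was measured by CellTiter-Glo.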

[14] = target: Estrogen receptor (Homo sapiens) (UniProt P03372); test: qHTS assay to identify small molecule agonists of the estrogen receptor alpha (ER-alpha) signaling pathway in the presence of an antagonist (AID 1259383; calls by dose curve; also: top concentration of the series differs between compounds; nearly all actives have a fitted effect of over 15% in size)
How it was run: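 Agonist-mode confirmation in the presence of the ER antagonist ICI-182,780 at 10.0nM final. Breast-derived VM7Luc4E2 reporter cells were exposed to compounds for 22hr, and ERE-driven luciferase was quantified by luminescence.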

[15] = qHTS assay to identify small molecule agonists or antagonists of the thyroid stimulating hormone receptor (TSHR) signaling pathway - wild type cell line counter screen (AID 1259384; calls by dose curve)
How it was run: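 Counter screen in untransfected Hek293: compounds (15-point titration, triplicate) plus phosphodiesterase inhibitor Ro20-1724 added after 18 h plating; 30 min RT. Intracellular cAMP via competitive d2/cryptate immunoassay, 1 h incubation.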

[16] = target: Thyrotropin receptor (Homo sapiens) (UniProt P16473); test: qHTS assay to identify small molecule antagonists of the thyroid stimulating hormone receptor (TSHR) signaling pathway (AID 1259385; calls by dose curve; also: nearly all actives have a fitted effect of over 20% in size)
How it was run: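 Antagonist mode: compound-treated TSHR-expressing HEK293 cells were stimulated with 1.5 ng/mL TSH (final) in presence of Ro20-1724 for 30 min at RT. HTRF cAMP detection after 1 h; each compound tested at 15 concentrations, triplicate.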

[17] = qHTS assay to identify small molecule agonists of the estrogen receptor alpha (ER-alpha) signaling pathway in the presence of an antagonist - cell viability counter screen (AID 1259386); also: series mostly up to about 92 µM; nearly all actives have a fitted effect of over 30% in size
How it was run: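 Cytotoxicity was measured in parallel with the ERE-luciferase agonist screen, in the same wells. The cells were VM7Luc4E2, which endogenously express ER-alpha, and treatment was with compounds plus 10.0nM ICI-182,780 for 22hr.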

Thyrotropin receptor (Homo sapiens), sequence (P16473 whole entry, looked up): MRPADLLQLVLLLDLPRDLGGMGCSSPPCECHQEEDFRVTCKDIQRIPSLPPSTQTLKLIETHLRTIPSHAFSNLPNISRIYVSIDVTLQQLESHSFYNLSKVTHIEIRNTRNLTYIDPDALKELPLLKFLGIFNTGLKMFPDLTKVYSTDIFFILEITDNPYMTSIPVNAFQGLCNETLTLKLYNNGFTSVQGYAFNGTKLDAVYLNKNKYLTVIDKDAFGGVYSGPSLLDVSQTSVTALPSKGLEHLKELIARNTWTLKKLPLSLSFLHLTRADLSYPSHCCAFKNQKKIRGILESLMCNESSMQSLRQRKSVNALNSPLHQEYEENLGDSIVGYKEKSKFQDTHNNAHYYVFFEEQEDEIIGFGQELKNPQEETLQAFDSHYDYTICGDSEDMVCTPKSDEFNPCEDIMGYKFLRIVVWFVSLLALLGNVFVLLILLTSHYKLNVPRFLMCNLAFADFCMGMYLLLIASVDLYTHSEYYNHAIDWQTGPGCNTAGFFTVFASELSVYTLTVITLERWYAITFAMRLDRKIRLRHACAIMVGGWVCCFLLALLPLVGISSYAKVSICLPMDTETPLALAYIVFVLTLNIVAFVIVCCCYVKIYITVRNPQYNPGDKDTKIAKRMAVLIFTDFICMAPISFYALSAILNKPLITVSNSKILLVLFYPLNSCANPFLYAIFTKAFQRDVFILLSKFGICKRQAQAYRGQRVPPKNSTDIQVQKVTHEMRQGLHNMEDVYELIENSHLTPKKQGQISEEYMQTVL
Estrogen receptor (Homo sapiens), sequence (P03372 whole entry, looked up): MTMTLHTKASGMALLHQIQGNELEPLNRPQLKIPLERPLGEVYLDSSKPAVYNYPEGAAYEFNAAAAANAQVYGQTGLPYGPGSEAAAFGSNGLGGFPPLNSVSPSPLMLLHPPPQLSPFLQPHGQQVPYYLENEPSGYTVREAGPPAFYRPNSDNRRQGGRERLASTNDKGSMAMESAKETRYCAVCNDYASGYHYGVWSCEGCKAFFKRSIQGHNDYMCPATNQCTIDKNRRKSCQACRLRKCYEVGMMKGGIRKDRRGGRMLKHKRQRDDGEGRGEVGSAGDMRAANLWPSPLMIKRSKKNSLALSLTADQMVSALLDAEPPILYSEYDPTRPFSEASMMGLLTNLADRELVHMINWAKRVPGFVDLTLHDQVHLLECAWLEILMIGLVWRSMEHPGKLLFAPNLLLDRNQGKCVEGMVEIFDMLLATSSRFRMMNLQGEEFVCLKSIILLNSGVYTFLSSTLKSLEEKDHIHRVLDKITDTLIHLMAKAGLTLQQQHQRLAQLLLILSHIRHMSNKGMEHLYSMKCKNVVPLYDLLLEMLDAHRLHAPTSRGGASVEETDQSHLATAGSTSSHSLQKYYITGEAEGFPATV

Row | SMILES | Potency [1] | Potency [2] | Potency [3] | Potency [4] | Potency [5] | Potency [6] | Potency [7] | Potency [8] | outcome [9] | Potency [10] | Potency [11] | Potency [12] | Potency [13] | Potency [14] | Potency [15] | Potency [16] | Potency [17]
1 | Cc1ncc([N+](=O)[O-])n1CCO | inactive | inactive | inactive | inactive | inactive | inactive | inactive | inactive | inactive | inactive | inactive | inactive | inactive | inactive | inactive | inactive | inactive
2 | Cc1cc(=O)oc2cc(O)ccc12 | inactive | inactive | inactive | inactive | inactive | – | – | inactive | inactive | 15.4 µM (active) and 17.2 µM (active) and inactive | inactive | inactive | inactive | inactive | inactive | inactive | –
3 | O=c1[nH]cnc2c1ncn2[C@H]1CC[C@@H](CO)O1 | inactive | inactive | inactive | inactive | – | inactive | inactive | inactive | inactive | inactive | inactive | inactive | inactive | inactive | inactive | inactive | –
